In the library only some 1.6% were active in any assay of this set; here they are far more common.
MOR-DOR ag = OPRM1-OPRD1 heterodimerization agonism; P35372+P41143; hit rate 0.3% among 340,000; AID 504326; activation, % at 9.3 µM; cells, luminescence; in the data active means activation above about 18%;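 further: 0% = vehicle-treated cells and 100% = reference agonist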
OPRM1-OPRD1 inv = mu-delta opioid heterodimer inverse agonism; P35372+P41143; cell-based MOR-DOR heterodimer luminescence; inhibition, % at 9.3 µM; hit rate 0.21% among 340,000; in the data active means inhibition above about 22%, passing the limit was not always enough;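 further: 0% = cells with DMSO and 100% = wells without cells with DMSO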
HTR5A inv ag = inverse agonist of human HTR5A in OPRM1-OPRD1 counter-screen | HTR5A cell line, luminescence, inverse agonism | hit rate 0.083% among 340,000 | inhibition, % at 9.3 µM; in the data active means inhibition mostly above about 23%, no sharp cut-off; inactive means mostly below about 18%;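 further: 0% = cells with DMSO and 100% = no-cell wells with DMSO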
m5-HT2A agonist = mouse HTR2A agonism via beta-arrestin recruitment. CHO-K1 mHTR2A beta-arrestin complementation, luminescence; percent of 30 µM serotonin response. activation, % at 7.6 µM. hit rate 0.66% among 360,000;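 active means activation above a run cutoff, the mean activation of all tested compounds plus 3 SD, cut at about 14% in these data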;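 further: 0% = plate median of compound wells and 100% = 30 µM serotonin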
Target sequence (P35363 whole entry, looked up): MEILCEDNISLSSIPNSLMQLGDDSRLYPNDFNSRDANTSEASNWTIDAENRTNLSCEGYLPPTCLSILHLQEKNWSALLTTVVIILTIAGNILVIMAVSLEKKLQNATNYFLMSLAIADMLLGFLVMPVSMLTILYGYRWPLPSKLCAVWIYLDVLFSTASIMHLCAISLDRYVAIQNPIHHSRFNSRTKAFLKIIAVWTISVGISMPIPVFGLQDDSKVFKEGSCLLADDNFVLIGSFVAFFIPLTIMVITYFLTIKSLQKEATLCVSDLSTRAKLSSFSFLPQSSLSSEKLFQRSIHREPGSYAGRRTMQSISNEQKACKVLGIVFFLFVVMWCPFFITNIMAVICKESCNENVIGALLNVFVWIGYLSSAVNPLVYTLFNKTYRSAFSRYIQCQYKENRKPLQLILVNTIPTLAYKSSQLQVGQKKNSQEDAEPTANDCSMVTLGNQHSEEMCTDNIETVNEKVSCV
HTR5A ag ctr = HTR5A agonism, opioid heterodimer counter-screen. P47898. HTR5A agonist assay, luminescence, cell-based. activation, % at 9.3 µM. hit rate 0.61% among 340,000; in the data active means activation mostly above about 9.5%, no sharp cut-off; inactive means mostly below about 7.6%;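 further: 0% = cells with vehicle only and 100% = reference agonist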
OPRM1 ag = counter-screen for mouse HTR2A agonists: human mu opioid receptor agonists; hit rate 5.3% among 2,300; shares compounds with m5-HT2A agonist; activation, % at 9.3 µM; AID 624380; U2OS OPRM1 beta-arrestin PathHunter, luminescence; DMSO 0%, DAMGO 9.3 µM 100%;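 active means mean activation above the mean of DMSO-only wells plus 3 SD, cut at about 0.5% in these data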
HTR2A ag conf = mouse HTR2A agonism confirmed; hit rate 19% among 2,300; activation, % at 7.6 µM; CHO-K1 PathHunter beta-arrestin recruitment, luminescence; DMSO 0%, 30 µM serotonin 100%; shares compounds with m5-HT2A agonist;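 active means mean activation across triplicates above the hit threshold derived in the original primary screen, cut at about 15% in these data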
An asterisk follows results filed as active; x = not tested or not shown.

SMILES	MOR-DOR ag	OPRM1-OPRD1 inv	HTR5A inv ag	m5-HT2A agonist	HTR5A ag ctr	OPRM1 ag	HTR2A ag conf
CC(=O)Nc1ccc(/C=N/NS(=O)(=O)c2cc(C)ccc2C)cc1	-3	16	-7	-6	6	x	x
COc1cc2c(cc1OC)C(CNC(=O)C=Cc1cc(OC)c(OC)c(OC)c1)C2 (stereo not drawn)	x	x	x	-1	x	x	x
Cc1cc([N+](=O)[O-])c2[nH]c(C(=O)N/N=C/c3ccccc3C(=O)O)c(-c3ccccc3)c2c1	-2	11	-9	18*	3	-1	-2
O=C(NCc1ccccn1)c1ccccc1OCc1ccccc1Cl	x	x	x	24*	x	0	-6
CC(C)C[C@H](NC(=O)c1[nH]cnc1C(=O)Nc1ccccc1)C(=O)OC(C)(C)C	5	-30	11	16*	-1	0	-6
COc1ccc(CCN2CC(C(=O)NCCCn3nc(C)cc3C)CCC2=O)cc1 (stereo not drawn)	-2	10	-4	18*	-2	0	2
COc1cc(/C=C/C(=O)OCC(=O)Nc2ccc(C)cc2[N+](=O)[O-])ccc1O	8	-42	-1	0	0	x	x
CC(C)C[C@H]1C(=O)N2CCC[C@H]2[C@]2(O)O[C@](NC(=O)C3C=C4c5cccc6[nH]c(Br)c(c56)C[C@H]4N(C)C3)(C(C)C)C(=O)N12 (stereo partly drawn)	4	-24	-30	48*	8	0	174*
Cc1ccc(S(=O)(=O)N2CCCCC2)cc1NS(=O)(=O)c1ccc(Cl)c(C(=O)O)c1	-3	16	14	17*	3	0	1
CC(CNC(=O)CCCn1ncn2c(cc3occc32)c1=O)c1ccccc1 (stereo not drawn)	-3	13	4	16*	-5	-1	-6
CCOC(=O)[C@]12CCCC=C1N(Cc1cccc3ccccc13)C(=O)[C@H](CC(=O)N1CCC(c3ccccc3)CC1)C2	x	x	x	17*	x	-1	-2
COc1ccc(N2CC(C(=O)Nc3ccc(S(=O)(=O)N4CCCCC4)cc3)CC2=O)cc1 (stereo not drawn)	-2	10	4	8	-2	x	x
COc1ccc(OC)c(C2=Nn3c(nnc3-c3ccncc3)SC2)c1	-1	6	-5	-3	-4	x	x
CC(=O)Nc1ccc(C(=O)NCC(c2ccco2)N(C)C)cc1 (stereo not drawn)	1	-3	-3	5	1	x	x
O=C(Nc1ccc2oc(-c3cccnc3)nc2c1)c1ccco1	0	1	-5	15*	11	-1	-3
CC(=O)NC(C)(c1ccccc1)c1nc(-c2ccc(S(C)(=O)=O)cc2)cs1 (stereo not drawn)	x	x	x	-1	x	x	x
CCCCCC(=O)N1C[C@H](n2cc(-c3ccc(F)cc3)nn2)[C@@H](O)C[C@@H]1c1ccc(C)cc1	x	x	x	23*	x	0	0
O=C(CN1C(=O)NC(Cc2ccccc2)C1=O)Nc1ccc(OC(F)F)cc1 (stereo not drawn)	-1	4	-15	0	5	x	x
N/C(Cc1ccc([N+](=O)[O-])cc1)=N\OC(=O)c1cccc(Br)c1	12	-87	-1	-2	1	x	x
CCOCCCNC(=O)C1(O)c2cc(Br)ccc2NC(=O)N1c1ccc(CC)cc1 (stereo not drawn)	-2	9	-26	18*	7	0	-1
Cc1ccc(NNC(=O)c2snnc2C)cc1Cl	-4	20	-28	-6	3	x	x
COc1ccc(NC(=O)c2cc(-c3sc(NC(=O)c4ccccc4)nc3C)n(Cc3ccccc3)n2)cc1	x	x	x	-1	x	x	x
Clc1ccccc1CSc1cc2c(nn1)-c1ccccc1CC2	2	-11	-1	-4	-4	x	x
CCOc1cccc2sc(N(CCCN(C)C)C(=O)c3ccc(S(=O)(=O)N4CCc5ccccc5C4)cc3)nc12	1	-8	-2	-7	-1	x	x
Cc1ccccc1S(=O)(=O)NC(=O)C1(C)CCN1C(=O)c1ccccc1CCc1ccccc1 (stereo not drawn)	x	x	x	-1	x	x	x
SMILES	MOR-DOR ag	OPRM1-OPRD1 inv	HTR5A inv ag	m5-HT2A agonist	HTR5A ag ctr	OPRM1 ag	HTR2A ag conf
COc1ccc(-c2nc3ncccn3c2Nc2ccc3c(c2)OCCO3)cc1	6	-35	7	6	2	x	x
CCCCc1cn([C@@H](CCCCNC(=O)OC(C)(C)C)C(=O)N2CCN(C(=O)OC(C)(C)C)CC2)nn1	-2	9	-10	16*	0	-1	-1
Cc1ccc(S(=O)(=O)N/N=C/c2c(F)cccc2Cl)cc1	1	-3	10	15*	9	-1	-3
N#CC(C#N)=C1C=CC=CN1/C(=C\c1ccco1)C(=O)c1ccc(-c2ccccc2)cc1	-3	15	6	0	-4	x	x
C#CCN(C[C@@H]1[C@@H](OC(=O)NCCCCCC)[C@@H](OC(=O)NCCCCCC)Cn2c(=O)ccc(=O)n21)S(=O)(=O)c1ccc(C)cc1	x	x	x	9	x	x	x
CC1CCCCN1CCCNC(=O)c1ccc2nc(N3CCCCC3)sc2c1 (stereo not drawn)	-1	9	-8	17*	3	-1	-6
CCS(=O)(=O)c1ccc(-c2csc(-c3ccccc3)n2)c(Cl)c1Cl	-1	6	-15	16*	7	0	2
CCOc1ccc(S(=O)(=O)NCCC(=O)NCC2(N3CCCCC3)CCCCC2)cc1	-2	13	-9	0	4	x	x
COc1ccccc1-c1c(C(F)(F)F)oc2cc(OS(C)(=O)=O)ccc2c1=O	3	-15	14	26*	-2	0	-2
CCOC(=O)C1=CC[C@@H](c2ccccc2C(F)(F)F)N(S(=O)(=O)c2ccc(C)cc2)[C@H]1c1ccc(C#N)cc1	x	x	x	17*	x	0	-3
O=C(Nc1ccc(Cl)cc1F)c1ccc2c(c1)C(=O)N(Cc1ccncc1)C2=O	x	x	x	19*	x	0	-6
O=C(NCCc1c[nH]c2ccccc12)C(=O)NCC1OCCN1S(=O)(=O)c1ccc(Cl)cc1 (stereo not drawn)	0	2	-42	-3	3	x	x
Cc1cc(NC(=O)c2ccc3sc([C@@H]4O[C@H](CO)[C@H](O)[C@H](O)[C@H]4O)nc3c2)no1	x	x	x	21*	x	0	-2
Cc1ccsc1CN(C)CC(=O)N(C)CC(=O)Nc1c(Cl)cccc1Cl	x	x	x	-2	x	x	x
C=CCn1c(SCC(=O)c2ccc(Cl)cc2)nnc1-c1ccc2c(c1)OCO2	3	-20	16	32*	-2	0	1
CCCCNC(=O)C1(C)CCN1C(=O)c1ccc(OC)c(C(F)(F)F)c1 (stereo not drawn)	x	x	x	-3	x	x	x
CCc1cccc(CC)c1NC(=S)NCC(c1cccnc1)N1CCOCC1 (stereo not drawn)	0	1	-4	4	1	x	x
COc1cc2[nH]c(=S)n(Cc3cccs3)c(=O)c2cc1OC	-3	13	-9	19*	4	-1	-2
COc1ccc(C2/C=C\CN(C(=O)Nc3ccccc3)CC(=O)N2Cc2ccc(F)cc2)cc1 (stereo not drawn)	-1	7	8	3	-1	x	x
c1cnc(N2CCN(Cc3c[nH]c4ccccc34)CC2)nc1	0	-2	-9	29*	2	-1	93*
CCC(CC)C(=O)NCCc1cc2ccc(C)cc2[nH]c1=O	-3	15	2	21*	-1	0	-5
COc1ccc(S(=O)(=O)N2CCC3(CC2)OCCN3S(=O)(=O)c2ccc(OC)cc2)cc1	2	-11	1	11	5	x	x
Nc1cc(Cl)nnc1Cl	-2	10	-30	19*	8	-1	-2
Cc1ccc(NC(=O)CN2C(=O)N/C(=C/c3ccc(N4CCOCC4)cc3)C2=O)cc1	-3	16	0	0	0	x	x
